Rows were chosen to be rich in hits. Some 11% of all compounds tested hit in one or more screens of this group.
Pf growth 48h = inhibits P. falciparum growth in the first generation, 48 h. P. falciparum luciferase growth in erythrocytes, 48 h. Potency, µM (highest dose often 28.7 µM), usual class: inhibitors. actives 5.9% (n = 310,000). AID 504832
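Parasite viability was followed by luminescence of a genomically integrated firefly luciferase. Cultures held 0.1% parasitemia at 2% hematocrit (final), incubated under 5% CO2 at 37 C.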
NS1 function inh = inhibitors of influenza NS1 protein function; Potency, µM (doses to about 46.1 µM); actives 0.4% (n = 270,000); AID 2326; calls by dose curve; also: actives are rising curves; nearly all actives have a fitted effect of over 50% in size
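OD600 was taken as the measure of yeast growth restored by compound in an NS1-expressing S. cerevisiae strain. Cells had been washed out of glucose medium and diluted 1:100 into galactose -URA medium, pH 6.0.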
AMA1 RON2 block = inhibitors of Plasmodium falciparum AMA1-RON2 interaction | Potency, µM (doses to about 58.2 µM), most hits filed as inhibitors | AlphaScreen AMA1-biotinylated RON2 peptide binding | AID 720542 | actives 0.2% (n = 360,000); also: nearly all actives have a fitted effect of over 45% in size
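AMA1 (3D7) with his tag at 25 nM final met compounds first, then biotinylated RON2 peptide at 25 nM; detection used donor plus acceptor beads, 10 µg/mL apiece, read by AlphaScreen after 30 min at room temperature.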
Pf growth 96h = P. falciparum growth inhibition at 96 hours | P. falciparum luciferase reporter growth, 96 h | Potency, µM (doses to about 28.7 µM), most hits filed as inhibitors | actives 6.9% (n = 320,000) | AID 504834
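Erythrocytes infected with luciferase-expressing P. falciparum were dispensed at 2% hematocrit and 0.05% parasitemia (final), then incubated with compounds 96 hours at 37 C in 5% CO2. Luminescence after detection reagent addition reported growth.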
Sm TGR inh = blocks Schistosoma mansoni thioredoxin glutathione reductase | actives 3% (n = 360,000) | purified TGR, DTNB reduction, TNB absorbance 405 nm | Potency, µM (series often up to 114 µM), actives largely listed as inhibitors | AID 485364; also: nearly all actives have a fitted effect of over 60% in size
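Kinetic colorimetric format: TGR-catalysed, NADPH-driven DTNB reduction monitored via TNB absorbance. Enzyme dispensed at 20 nM; compound exposure 15 min at room temperature before reaction start.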
Each line names hits and unclear results; the compound was inactive in the other large screens; ! = a repeat was not active. Unless noted, calls follow the shape of the dose curve; as a rule, active = well fitted curve in the direction sought with a large enough effect; inconclusive = small, poorly fitted or top-dose-only effect, or another doubt; inactive = no such curve, though single readings can be large; an effect the other way counts as inactive or inconclusive.

COc1ccc(C(=O)C2CCCN(Cc3cnc(C)s3)C2)cc1OC (centres undefined)	Pf growth 96h 14.7µM
O=C(CCCN1CCC(O)(c2ccc(Br)cc2)CC1)c1ccc(F)cc1	Pf growth 48h 8.3µM, Pf growth 96h 4.1µM (no result: NS1 function inh)
O=C(CCl)Nc1ccccc1Sc1ccccc1	Pf growth 96h 9.28µM, Sm TGR inh inconclusive (no result: Pf growth 48h)
COc1ccc(S(=O)(=O)N2CCC(C(=O)NC3CC3)CC2)cc1C	Pf growth 48h inconclusive, Pf growth 96h 3.3µM
OC1(c2ccc(Cl)c(Cl)c2)C[n+]2ccccc2N1Cc1ccccc1 (centres undefined)	Pf growth 48h 3.7µM, Pf growth 96h inconclusive
Cc1cc(C)c2c(N)c3ccccc3nc2n1	Pf growth 48h 14.7µM
OCCNc1nc(C2CC2)nc2c1nnn2Cc1ccccc1Cl	Pf growth 96h inconclusive
COc1cccc(N(C(=O)c2ccco2)C(C(=O)NC2CCCC2)c2ccc(N3CCOCC3)cc2)c1 (centres undefined)	Pf growth 48h inconclusive
OC(c1cccs1)(c1cccs1)C1C[N+]2(CF)CCC1CC2 (centres undefined)	Pf growth 48h 10.4µM, Pf growth 96h 2.33µM
CCOc1cccc(CN2CCCC(N3CCN(c4cccc(Cl)c4)CC3)C2)c1O (centres undefined)	Pf growth 48h inconclusive, Pf growth 96h 3.7µM
CCOC(=O)N/N=C(/C)c1ccc(N2C(=O)C3CCCCC3C2=O)cc1 (centres undefined)	Pf growth 96h inconclusive (no result: NS1 function inh)
O=C(NCCc1ccccc1)c1ccc(S(=O)(=O)N2CCCC2)cc1	none (no result: NS1 function inh)
COc1cc(CN2CCCC(C(=O)c3ccc(C(C)(C)C)cc3)C2)cc(OC)c1O (centres undefined)	Pf growth 48h 6.6µM, Sm TGR inh inconclusive
COc1ccc(C(=O)c2ccc([N+](=O)[O-])cc2Cl)cc1	AMA1 RON2 block inconclusive, Sm TGR inh 12.6µM
O=C(NCc1ccc(/C=c2\sc3n(c2=O)CCN=3)o1)C(=O)Nc1ccccc1	Sm TGR inh 35.5µM (no result: NS1 function inh, AMA1 RON2 block)
CCc1nnc(NC(=O)c2nc(SC)ncc2Cl)s1	none (no result: Pf growth 48h, NS1 function inh, AMA1 RON2 block, Pf growth 96h)
O=C(CN1C(=O)NC(c2ccccc2)(c2ccccc2)C1=O)NC1CCCC1	Pf growth 96h inconclusive (no result: NS1 function inh)
CCCS(=O)(=O)c1c(S(=O)(=O)CCC)c2c(N)cccn2c1C(=O)c1ccc(F)cc1	Pf growth 48h 10.4µM, NS1 function inh inconclusive, Sm TGR inh 22.4µM
C1CNC(C23CC4CC(CC(C4)C2)C3)=N1	none (no result: NS1 function inh)
COCCOC(=O)c1sc2nc[nH]c(=O)c2c1C	none (no result: NS1 function inh)
COc1ccccc1NC(=O)CC(NCc1ccccc1)C(=O)O (centres undefined)	Pf growth 96h 2.62µM
COC(=O)C1=C(c2ccccc2)C[C@@H]2CC[C@H]1N2C(=O)NCc1ccc(C(F)(F)F)cc1	none (no result: Pf growth 48h, NS1 function inh, Pf growth 96h, Sm TGR inh)
O=C(c1ccc(Cl)cc1)C1CCCN(Cc2ccc3nonc3c2)C1 (centres undefined)	Pf growth 96h 10µM
Cc1cccc(C(=O)NC(=O)Nc2ccc(-c3cc(C(F)(F)F)nn3-c3ccccc3)cc2)c1	none (no result: Pf growth 48h, NS1 function inh, AMA1 RON2 block, Pf growth 96h)
COc1ccccc1/C=C/C=N/NC(=O)c1ccc2nc[nH]c2c1	Pf growth 48h inconclusive, Pf growth 96h 9.28µM (no result: NS1 function inh, AMA1 RON2 block)
FC(F)(F)c1cc(CO[C@@H]2CCCN[C@@H]2c2ccccc2)cc(C(F)(F)F)c1	Pf growth 48h 11.7µM, Pf growth 96h inconclusive (no result: NS1 function inh)
Cc1nc2ccccn2c1C(=O)N/N=C/c1ccc(CNC(=O)C(=O)Nc2ccccc2)o1	none
CC(=O)Nc1ccc(Nc2nc(Cl)nc(Nc3ccc(NC(C)=O)cc3)n2)cc1	Sm TGR inh 35.5µM
CCc1ccccc1NC(=O)c1ccc2c(O)c(S(=O)(=O)c3ccccc3)c(=O)[nH]c2c1	none (no result: Pf growth 48h, NS1 function inh, AMA1 RON2 block, Pf growth 96h)
C/C(CCc1ccco1)=N/NC(=O)CCC(=O)Nc1ccc(Br)cc1	Pf growth 96h 10µM
COc1ccc(Nc2nc(Cl)nc(Nc3ccc(OC)cc3)n2)cc1	none (no result: NS1 function inh)
COc1ccccc1/C=C/C=N/NC(=O)c1ccco1	Pf growth 48h 11.7µM, Pf growth 96h inconclusive
Cc1cccc(S(=O)(=O)NC(=O)C2(C)CCN2C(=O)CC2CCCCC2)c1 (centres undefined)	none (no result: Pf growth 48h, NS1 function inh, Pf growth 96h, Sm TGR inh)
Cn1cc(Br)c(C(=O)NN2C(=O)C3C(C2=O)C2C=CC3C23CC3)n1 (centres undefined)	Pf growth 96h inconclusive
CCS(=O)(=O)N1CCC(C(=O)NCCc2ccc(C)cc2)CC1	Pf growth 96h inconclusive

Source: PubChem BioAssay (National Center for Advancing Translational Sciences (NCATS))
